Targets with a hit are over-represented here; the source holds about 8,800 in all. About 0.5% of all pairs of compound and target were hits. A number with no mark means an inactive call.
Columns and labels:
Test in all cases: log2 fold change, soluble protein after heating vs DMSO (PISA); higher = thermal stabilisation; K562 lysate, 10 uM; active = over 0.2 and 3.5 SD of the protein, either way, in both replicates (recomputed)
vemurafenib = compound: CCCS(=O)(=O)Nc1ccc(F)c(C(=O)c2c[nH]c3ncc(-c4ccc(Cl)cc4)cc23)c1F [vemurafenib]
In short: (§1)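 Quantification was by TMTpro 16plex LC-MS/MS with equalised channel sums, applied to the supernatant after 21,000xg for 90 min. Samples were crude K562 extract at 1 mg/mL protein in PBS pH 7.4 with 1 mM MgCl2, treated with 10 μM compound for 30 min, heated for 3 min across 48°C-58°C, pooled and brought to 0.5% NP-40 at 4°C. Values are log-two fold changes in thermal stability relative to solvent controls, from duplicates.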

[1] = compound: CCCS(=O)(=O)Nc1ccc(F)c(C(=O)c2c[nH]c3ncc(Cl)cc23)c1F
In short: as §1

barasertib = compound: CCN(CCCOc1ccc2c(Nc3cc(CC(=O)Nc4cccc(F)c4)[nH]n3)ncnc2c1)CCOP(=O)(O)O [barasertib]
In short: as §1

[2] = compound: CC[C@@H]1C(=O)N(C)c2cnc(Nc3ccc(C(=O)NC4CCN(C)CC4)cc3OC)nc2N1C1CCCC1
In short: as §1

volasertib = compound: CC[C@@H]1C(=O)N(C)c2cnc(Nc3ccc(C(=O)N[C@H]4CC[C@H](N5CCN(CC6CC6)CC5)CC4)cc3OC)nc2N1C(C)C [volasertib]
In short: as §1

[3] = compound: CCn1c(C(=O)N(C2CC2)C2CC2)cc2c3c(ncn3C)c(Nc3cc(C)n(C)n3)nc21
In short: as §1

[4] = compound: CCn1cc(-c2ccnc3[nH]c(-c4cccc(CN(C)C)c4)cc23)c(-c2ccc(NC(=O)N(C)C)cc2)n1
In short: as §1

[5] = compound: CN1CCC(CNc2ccc3ncc(-c4cccc(OC(F)(F)F)c4)n3n2)CC1
In short: as §1

sotrastaurin = compound: CN1CCN(c2nc(C3=C(c4c[nH]c5ccccc45)C(=O)NC3=O)c3ccccc3n2)CC1 [sotrastaurin]
In short: as §1

alvocidib = compound: CN1CC[C@H](c2c(O)cc(O)c3c(=O)cc(-c4ccccc4Cl)oc23)[C@H](O)C1 [alvocidib]
In short: as §1

Tubastatin A = compound: CN1CCc2c(c3ccccc3n2Cc2ccc(C(=O)NO)cc2)C1 [Tubastatin A]
In short: as §1

[6] = compound: CNC(=O)C1=CC=CC=C1NC2=NC(=NC=C2Cl)NC3=C(C=C(C=C3)N4CCOCC4)OC
In short: as §1

defactinib = compound: CNC(=O)c1ccc(Nc2ncc(C(F)(F)F)c(NCc3nccnc3N(C)S(C)(=O)=O)n2)cc1 [defactinib]
In short: as §1

encorafenib = compound: COC(=O)N[C@@H](C)CNc1nccc(-c2cn(C(C)C)nc2-c2cc(Cl)cc(NS(C)(=O)=O)c2F)n1 [encorafenib]
In short: as §1

[7] = compound: COC(=O)[C@H](CCSC)NC(=O)C1=C(C=C(C=C1)NC[C@H](CS)N)C2=CC=CC=C2
In short: as §1

alisertib = compound: COc1cc(Nc2ncc3c(n2)-c2ccc(Cl)cc2C(c2c(F)cccc2OC)=NC3)ccc1C(=O)O [alisertib]
In short: as §1

[8] = compound: COc1cc2nc(-c3cc(F)ccc3O)nc(N[C@@H]3CNC[C@H]3C(C)(C)O)c2cc1OC
In short: as §1

gefitinib = compound: COc1cc2ncnc(Nc3ccc(F)c(Cl)c3)c2cc1OCCCN1CCOCC1 [gefitinib]
In short: as §1

saracatinib = compound: CN1CCN(CCOc2cc(OC3CCOCC3)c3c(Nc4c(Cl)ccc5c4OCO5)ncnc3c2)CC1 [saracatinib]
In short: as §1

[9] = compound: CNc1nc(-c2ccc3c(N)n[nH]c3c2)cc(N2C[C@@H](C(=O)NC3CCCCC3)CC[C@H]2C)n1
In short: as §1

Sequence of UniProt Q8WU79 (Q8WU79 whole entry, looked up): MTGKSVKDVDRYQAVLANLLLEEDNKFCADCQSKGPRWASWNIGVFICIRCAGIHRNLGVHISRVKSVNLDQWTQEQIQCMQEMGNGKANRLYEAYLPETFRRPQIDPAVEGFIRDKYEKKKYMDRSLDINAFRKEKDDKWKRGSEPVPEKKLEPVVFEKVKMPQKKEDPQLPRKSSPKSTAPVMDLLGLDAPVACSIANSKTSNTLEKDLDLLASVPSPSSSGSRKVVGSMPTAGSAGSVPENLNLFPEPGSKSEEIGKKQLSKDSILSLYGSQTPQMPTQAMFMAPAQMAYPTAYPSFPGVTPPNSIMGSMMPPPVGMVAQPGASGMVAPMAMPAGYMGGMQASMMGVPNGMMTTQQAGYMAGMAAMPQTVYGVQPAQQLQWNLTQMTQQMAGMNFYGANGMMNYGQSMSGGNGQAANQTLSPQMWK
Sequence of UniProt Q15527 (Q15527 whole entry, looked up): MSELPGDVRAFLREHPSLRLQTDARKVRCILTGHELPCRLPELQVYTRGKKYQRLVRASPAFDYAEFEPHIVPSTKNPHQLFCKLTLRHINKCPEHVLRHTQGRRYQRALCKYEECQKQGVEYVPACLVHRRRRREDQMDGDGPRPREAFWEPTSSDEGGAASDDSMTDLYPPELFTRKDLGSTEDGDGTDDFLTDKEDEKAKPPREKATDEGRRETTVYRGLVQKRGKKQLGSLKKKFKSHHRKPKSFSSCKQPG
Sequence of UniProt Q9UHW9 (Q9UHW9 whole entry, looked up): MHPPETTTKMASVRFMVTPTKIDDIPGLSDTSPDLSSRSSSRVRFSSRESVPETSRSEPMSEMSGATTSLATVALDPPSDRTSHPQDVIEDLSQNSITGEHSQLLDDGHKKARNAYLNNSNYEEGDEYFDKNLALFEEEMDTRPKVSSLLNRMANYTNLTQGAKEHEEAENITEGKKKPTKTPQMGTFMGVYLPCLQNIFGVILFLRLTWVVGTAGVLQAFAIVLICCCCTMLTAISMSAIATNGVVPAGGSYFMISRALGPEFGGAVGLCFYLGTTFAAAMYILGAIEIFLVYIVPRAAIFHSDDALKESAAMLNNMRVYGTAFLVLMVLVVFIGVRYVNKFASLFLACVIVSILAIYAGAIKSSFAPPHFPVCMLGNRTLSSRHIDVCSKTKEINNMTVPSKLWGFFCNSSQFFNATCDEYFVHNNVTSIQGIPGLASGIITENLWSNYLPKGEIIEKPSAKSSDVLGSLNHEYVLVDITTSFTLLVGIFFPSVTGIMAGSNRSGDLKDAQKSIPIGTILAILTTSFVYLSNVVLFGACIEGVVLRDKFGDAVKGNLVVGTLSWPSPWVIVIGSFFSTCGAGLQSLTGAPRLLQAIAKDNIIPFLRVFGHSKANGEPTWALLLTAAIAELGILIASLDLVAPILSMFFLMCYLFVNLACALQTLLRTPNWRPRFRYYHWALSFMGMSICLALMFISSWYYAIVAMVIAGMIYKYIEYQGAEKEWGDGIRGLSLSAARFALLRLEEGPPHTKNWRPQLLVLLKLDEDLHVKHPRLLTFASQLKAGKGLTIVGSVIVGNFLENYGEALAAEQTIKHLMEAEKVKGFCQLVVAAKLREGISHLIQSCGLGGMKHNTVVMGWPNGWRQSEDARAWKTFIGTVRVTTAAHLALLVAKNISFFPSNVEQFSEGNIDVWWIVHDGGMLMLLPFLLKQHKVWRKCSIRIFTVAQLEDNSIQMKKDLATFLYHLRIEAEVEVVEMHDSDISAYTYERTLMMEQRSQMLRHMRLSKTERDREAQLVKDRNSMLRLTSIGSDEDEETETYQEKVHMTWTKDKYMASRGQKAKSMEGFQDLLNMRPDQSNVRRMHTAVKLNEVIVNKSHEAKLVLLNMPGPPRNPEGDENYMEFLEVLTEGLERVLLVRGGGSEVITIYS
Sequence of UniProt Q96BD8 (Q96BD8 whole entry, looked up): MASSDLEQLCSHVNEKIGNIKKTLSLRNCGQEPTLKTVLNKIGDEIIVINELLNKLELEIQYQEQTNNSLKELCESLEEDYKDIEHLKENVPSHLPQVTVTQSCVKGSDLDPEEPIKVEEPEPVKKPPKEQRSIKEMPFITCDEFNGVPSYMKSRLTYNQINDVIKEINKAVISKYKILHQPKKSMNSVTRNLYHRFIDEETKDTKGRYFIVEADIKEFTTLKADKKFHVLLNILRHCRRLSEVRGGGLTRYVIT
Sequence of UniProt Q9Y2D2 (Q9Y2D2 whole entry, looked up): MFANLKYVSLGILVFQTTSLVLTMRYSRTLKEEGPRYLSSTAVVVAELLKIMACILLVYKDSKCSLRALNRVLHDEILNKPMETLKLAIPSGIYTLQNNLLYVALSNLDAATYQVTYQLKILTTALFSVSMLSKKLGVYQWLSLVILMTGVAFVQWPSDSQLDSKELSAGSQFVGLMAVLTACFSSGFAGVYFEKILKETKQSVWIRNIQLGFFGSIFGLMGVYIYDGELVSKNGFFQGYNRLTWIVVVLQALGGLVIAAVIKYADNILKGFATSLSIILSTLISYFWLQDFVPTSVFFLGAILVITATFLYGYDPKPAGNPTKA
Sequence of UniProt Q96H78 (Q96H78 whole entry, looked up): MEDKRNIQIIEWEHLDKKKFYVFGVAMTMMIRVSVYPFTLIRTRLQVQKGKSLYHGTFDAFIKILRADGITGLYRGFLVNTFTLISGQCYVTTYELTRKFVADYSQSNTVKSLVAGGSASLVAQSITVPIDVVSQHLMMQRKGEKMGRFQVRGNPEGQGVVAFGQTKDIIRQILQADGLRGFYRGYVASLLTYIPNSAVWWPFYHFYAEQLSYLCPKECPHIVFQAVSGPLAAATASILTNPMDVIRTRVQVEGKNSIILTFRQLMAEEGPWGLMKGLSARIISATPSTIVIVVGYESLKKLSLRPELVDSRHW
Sequence of UniProt Q53T94 (Q53T94 whole entry, looked up): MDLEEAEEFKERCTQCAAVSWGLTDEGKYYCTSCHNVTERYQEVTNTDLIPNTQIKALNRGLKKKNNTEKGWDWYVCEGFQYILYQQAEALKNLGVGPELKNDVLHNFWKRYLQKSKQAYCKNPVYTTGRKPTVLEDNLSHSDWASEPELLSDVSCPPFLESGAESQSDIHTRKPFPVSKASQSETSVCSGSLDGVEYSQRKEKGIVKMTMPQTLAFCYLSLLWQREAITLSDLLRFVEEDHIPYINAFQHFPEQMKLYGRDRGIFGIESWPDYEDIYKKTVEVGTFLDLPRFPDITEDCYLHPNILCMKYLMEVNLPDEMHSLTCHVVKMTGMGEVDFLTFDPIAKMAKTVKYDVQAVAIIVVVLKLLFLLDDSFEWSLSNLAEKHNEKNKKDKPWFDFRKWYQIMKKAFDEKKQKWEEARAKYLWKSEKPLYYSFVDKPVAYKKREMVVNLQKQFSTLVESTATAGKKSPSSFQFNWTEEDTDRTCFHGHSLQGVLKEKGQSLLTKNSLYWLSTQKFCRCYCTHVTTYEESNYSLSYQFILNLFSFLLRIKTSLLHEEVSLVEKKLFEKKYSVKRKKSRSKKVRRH
Sequence of UniProt O60906 (O60906 whole entry, looked up): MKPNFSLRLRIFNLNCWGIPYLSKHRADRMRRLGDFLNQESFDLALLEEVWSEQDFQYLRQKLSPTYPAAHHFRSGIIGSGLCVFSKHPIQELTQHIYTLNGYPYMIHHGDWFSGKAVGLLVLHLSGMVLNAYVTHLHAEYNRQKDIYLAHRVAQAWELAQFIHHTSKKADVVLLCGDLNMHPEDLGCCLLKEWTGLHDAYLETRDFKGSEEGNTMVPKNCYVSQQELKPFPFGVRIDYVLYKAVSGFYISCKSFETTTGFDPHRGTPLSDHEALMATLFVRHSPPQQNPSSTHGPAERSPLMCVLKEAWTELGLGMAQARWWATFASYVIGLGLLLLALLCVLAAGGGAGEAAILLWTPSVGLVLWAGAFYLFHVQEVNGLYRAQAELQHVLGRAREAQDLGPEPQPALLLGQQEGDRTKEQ
Sequence of UniProt Q9UL54 (Q9UL54 whole entry, looked up): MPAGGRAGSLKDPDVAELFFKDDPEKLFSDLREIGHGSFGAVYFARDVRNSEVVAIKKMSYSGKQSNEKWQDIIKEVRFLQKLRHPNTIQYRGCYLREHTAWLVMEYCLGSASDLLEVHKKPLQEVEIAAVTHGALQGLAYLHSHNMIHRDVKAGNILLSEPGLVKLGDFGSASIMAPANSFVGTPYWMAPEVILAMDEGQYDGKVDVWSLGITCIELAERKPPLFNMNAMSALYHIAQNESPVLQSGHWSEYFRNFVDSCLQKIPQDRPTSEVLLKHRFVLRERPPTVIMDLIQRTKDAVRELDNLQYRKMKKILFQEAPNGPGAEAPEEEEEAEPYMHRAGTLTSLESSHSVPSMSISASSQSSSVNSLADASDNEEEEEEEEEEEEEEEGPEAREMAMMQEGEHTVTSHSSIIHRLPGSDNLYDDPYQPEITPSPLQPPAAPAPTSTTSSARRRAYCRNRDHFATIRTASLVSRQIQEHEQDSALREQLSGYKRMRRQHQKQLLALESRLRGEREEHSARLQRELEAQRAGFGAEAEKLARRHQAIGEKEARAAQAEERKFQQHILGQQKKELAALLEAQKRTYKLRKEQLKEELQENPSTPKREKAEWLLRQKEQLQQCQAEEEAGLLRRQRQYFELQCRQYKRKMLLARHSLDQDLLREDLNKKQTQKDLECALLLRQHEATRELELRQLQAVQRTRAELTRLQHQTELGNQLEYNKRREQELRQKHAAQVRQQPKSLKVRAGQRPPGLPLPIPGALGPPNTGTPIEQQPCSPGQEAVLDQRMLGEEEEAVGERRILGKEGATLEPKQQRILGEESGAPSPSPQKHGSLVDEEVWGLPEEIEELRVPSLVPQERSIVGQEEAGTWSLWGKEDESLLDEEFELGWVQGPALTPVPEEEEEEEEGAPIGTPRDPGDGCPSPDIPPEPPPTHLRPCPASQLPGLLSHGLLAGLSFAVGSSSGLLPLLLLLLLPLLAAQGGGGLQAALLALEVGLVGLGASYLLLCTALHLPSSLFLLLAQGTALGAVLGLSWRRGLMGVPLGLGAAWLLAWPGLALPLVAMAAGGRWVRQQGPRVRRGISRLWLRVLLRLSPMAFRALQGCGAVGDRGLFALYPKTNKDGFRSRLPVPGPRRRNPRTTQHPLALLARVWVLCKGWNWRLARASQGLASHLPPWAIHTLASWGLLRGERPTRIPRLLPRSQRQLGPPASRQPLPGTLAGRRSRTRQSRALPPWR

Target	log2 fold change (vemurafenib)	log2 fold change [1]	log2 fold change (barasertib)	log2 fold change [2]	log2 fold change (volasertib)	log2 fold change [3]	log2 fold change [4]	log2 fold change [5]	log2 fold change (sotrastaurin)	log2 fold change (alvocidib)	log2 fold change (Tubastatin A)	log2 fold change [6]	log2 fold change (defactinib)	log2 fold change (encorafenib)	log2 fold change [7]	log2 fold change (alisertib)	log2 fold change [8]	log2 fold change (gefitinib)	log2 fold change (saracatinib)	log2 fold change [9]
SNUPN (UniProt O95149)	-0.008	0.007	0.06	-0.082	0.04	0.051	-0.024	-0.036	0.028	0.012	0.028	-0.173	-0.066	0.006	0.155	-0.007	-0.009	0.076	–	–
SURF2 (UniProt Q15527)	-0.009	-0.002	-0.007	0.049	0.002	0.127	-0.063	0.02	-0.007	-0.02	-0.276	–	0.016	-0.001	-0.319 (active)	-0.005	0.011	-0.041	0.004	0.013
SLC25A44 (UniProt Q96H78)	0.014	0.015	0.007	0.002	0.06	0.307	0.021	0.17	0.062	-0.05	0.007	-0.221	0.064	0.015	-0.013	–	0.099	–	-0.041	0.14
SMYD3 (UniProt Q9H7B4)	0.036	0.013	0.017	-0.137	-0.051	-0.02	–	–	-0.005	–	-0.122	-0.018	0.036	0.022	0.071	-0.044	0	0.034	0.045	0.028
STK3 isoform 2 (UniProt Q13188)	0.046	0.04	0.032	–	-0.047	-0.012	-0.017	0.216	0.142	–	-0.075	–	0.205	-0.046	-0.068	–	0.269	0.002	-0.01	0.015
SKA1 (UniProt Q96BD8)	-0.004	-0.01	-0.017	-0.234 (active)	-0.121	0.003	-0.167	0.021	0.066	-0.046	-0.064	0.001	0.015	0.129	-0.055	-0.017	0.017	-0.006	0.071	-0.008
SMC1B isoform 3 (UniProt Q8NDV3)	0.149	0.002	0.003	-0.073	0.024	-0.071	–	–	-0.02	–	0.038	0	0.147	0.039	-0.03	0.027	-0.03	0.044	0.055	0.028
SLC12A6 (UniProt Q9UHW9)	0.015	0.021	0.002	0.037	0.002	0.008	-0.06	0.012	-0.01	-0.03	0.03	0.065	0.006	0.034	-0.021	-0.006	0.004	0.093	-0.003	-0.038
SNX6, A0A0A0MRI2	0.005	0.025	0.006	-0.111	-0.05	0.026	0.21	-0.126	-0.013	0.076	-0.051	0.004	0.008	0.007	0.171	-0.008	-0.003	-0.01	-0.002	-0.024
TAOK2 (UniProt Q9UL54)	-0.039	-0.041	0.059	0.021	-0.056	-0.077	-0.005	-0.003	0.109	-0.053	0.046	–	-0.001	-0.033	0.055	0.02	0.02	-0.009	-0.005	-0.015
TAF1B (UniProt Q53T94)	0.397	-0.217	0.11	-0.212	-0.057	-0.039	-0.12	0.166	0.055	0.175	-0.083	–	-0.024	0.073	-0.13	-0.177	-0.047	0.016	0.045	0.614
SMAP2 (UniProt Q8WU79)	-0.043	0.011	0.013	0.047	-0.02	0.012	0.043	-0.001	-0.027	0.017	-0.002	-0.058	0.024	0.047	-0.037	-0.004	0.01	-0.03	0.044	-0.086
SLC40A1 (UniProt Q9NP59)	0.01	-0.037	–	0.123	0.037	-0.106	-0.491 (active)	0.067	0.026	0.002	0.145	-0.05	0.087	0.013	-0.072	0.018	0.039	-0.01	0	-0.029
SLC35A3 isoform 2 (UniProt Q9Y2D2)	-0.024	-0.031	–	0.056	0.005	-0.374	-1.1 (active)	0.336	-0.026	-0.406	-0.079	0.016	0.069	0.067	-0.019	0.069	-0.019	0.198	–	–
SNAP23 isoform 2 (UniProt O00161)	0.172	0.09	–	0.052	0.003	-0.029	0.123	-0.061	–	-0.323	-0.202	0.029	-0.118	-0.295	0.071	-0.15	-0.152	0.016	–	–
SIX5 (UniProt Q8N196)	–	0.031	-0.026	–	-0.046	0.084	0.538	-0.132	-0.009	0.159	0.117	0.015	–	–	–	0.023	0.008	0.13	-0.093	0.043
SMPD2 (UniProt O60906)	–	0.179	–	0.051	0.032	-0.017	-0.003	-0.104	–	-0.043	0.088	-0.787	–	0.09	-0.22	–	-0.074	–	0.018	-0.034

From the supplement of paper PMC10849652
